A short description of assay [1]: anti-His antibody binders, primary screen, artefact control for SMM control protein annotation, biochemical, small-molecule microarray, 635 nm fluorescence (AID 1128).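 Also: score merges feature fluorescence with signal-to-noise for each printed compound spot.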 To be noted: anti-His Alexa647 antibody binding, higher = more signal.
Assay [2] relates to Human papillomavirus type 1a E7 protein (residues 1-88). As to the kind of experiment: HPV1a E7 small-molecule binders, primary screen, biochemical, small-molecule microarray, residues 1-88, 635 nm (AID 1129). To be noted: small-molecule microarray binding, fluorescence 635 nm; higher = more signal.
The target of assay [3] is Focal adhesion kinase 1 (Homo sapiens) (UniProt Q05397). The experiment in a line: small-molecule microarray binders of FAK, primary screen, biochemical, 635/667 nm fluorescence, BSA, DTT (AID 1130).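 Also: composite of spot emission at 667 nm and signal to noise over triplicate slides.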 The note with it: PTK2 binding, 635 nm fluorescence, higher = more signal.
Assay [4] has as its system Fibrinogen (Alexa647-labelled). As to the kind of experiment: fibrinogen binders on compound microarrays, profiling panel, artefact control for SMM control-protein annotation, biochemical, small-molecule microarray, 635/667 nm fluorescence (AID 1131).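 Also: z-score merges 667 nm fluorescence with per-spot signal-to-noise over triplicate slides.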 To be noted: fibrinogen-A647 binding fluorescence, higher = more signal.
Assay [5] concerns the target Follistatin (Homo sapiens) (UniProt P19883). As to the kind of experiment: follistatin binders on small-molecule microarrays, primary screen, biochemical, small-molecule microarray, 635/667 nm fluorescence (AID 1132). To be noted: FST binding, 635 nm fluorescence, higher = more signal.
Assay [6] concerns the target Fibroblast growth factor 2 (Homo sapiens) (UniProt P09038). As to the kind of experiment: FGF2 binders on small-molecule microarrays, primary screen, biochemical, small-molecule microarray, 635/667 nm fluorescence (AID 1133). The note with it: small-molecule microarray binding, FGF2, fluorescence 635/667; higher = more signal.
Assay [7] is described as follows: mitochondrial membrane potential change in A549 cells, profiling panel, cell-based, JC-1 fluorescence, basal, 24 h, 100 nL (AID 1138).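 Also: A549 lung adenocarcinoma cells under basal conditions with no added stimulus; test concentration not given here.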 The note with it: higher = more signal.
For another assay, the system named is Lefty1. As to the kind of experiment: Lefty1 binders on small-molecule microarrays, primary screen, biochemical, small-molecule microarray, 635/667 nm fluorescence (AID 1139). To be noted: small-molecule microarray binding, fluorescence 635/667; higher = more signal.
Assay [8] concerns wheat germ agglutinin (Triticum aestivum), Alexa647-labelled. The experiment in a line: wheat germ agglutinin binders on compound microarrays, profiling panel, artefact control for SMM control-protein annotation, biochemical, small-molecule microarray, 635/667 nm fluorescence (AID 1140).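 Also: score merges 667 nm feature emission with signal to noise over triplicate slides.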 The note with it: WGA-A647 binding, 635 nm fluorescence, higher = more signal.
Assay [9] deals with Luciferin 4-monooxygenase (Photinus pyralis) (UniProt P08659). The experiment in a line: firefly luciferase enzyme inhibitors, primary screen, biochemical, luminescence, purified enzyme, 2006 set (AID 1141).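 Also: cell-free assay with purified firefly luciferase at 100 ng per well in PBS; test concentration not given here.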 The note with it: SteadyGlo luminescence, 30 min, higher = more signal, called active from +8 up or from −8 down.

Here are results for 16 molecules from PubChem BioAssay.

Calls of active or inactive are those of the source.

Sequence of Luciferin 4-monooxygenase (Photinus pyralis) (P08659 whole entry, looked up): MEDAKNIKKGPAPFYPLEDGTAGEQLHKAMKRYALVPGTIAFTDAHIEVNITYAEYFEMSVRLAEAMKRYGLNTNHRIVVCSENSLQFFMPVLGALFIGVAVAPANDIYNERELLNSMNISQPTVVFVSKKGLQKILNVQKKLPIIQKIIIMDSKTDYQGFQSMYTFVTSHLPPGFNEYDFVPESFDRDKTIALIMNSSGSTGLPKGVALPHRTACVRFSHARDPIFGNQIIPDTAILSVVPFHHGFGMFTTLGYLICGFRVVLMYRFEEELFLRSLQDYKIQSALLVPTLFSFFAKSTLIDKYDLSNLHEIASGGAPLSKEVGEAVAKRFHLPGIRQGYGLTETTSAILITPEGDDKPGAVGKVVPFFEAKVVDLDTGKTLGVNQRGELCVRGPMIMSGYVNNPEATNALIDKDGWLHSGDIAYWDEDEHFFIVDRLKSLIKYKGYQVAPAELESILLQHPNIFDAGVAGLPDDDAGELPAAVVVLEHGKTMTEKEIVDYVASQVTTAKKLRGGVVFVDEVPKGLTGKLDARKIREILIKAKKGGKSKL
Sequence of Focal adhesion kinase 1 (Homo sapiens) (Q05397 whole entry, looked up): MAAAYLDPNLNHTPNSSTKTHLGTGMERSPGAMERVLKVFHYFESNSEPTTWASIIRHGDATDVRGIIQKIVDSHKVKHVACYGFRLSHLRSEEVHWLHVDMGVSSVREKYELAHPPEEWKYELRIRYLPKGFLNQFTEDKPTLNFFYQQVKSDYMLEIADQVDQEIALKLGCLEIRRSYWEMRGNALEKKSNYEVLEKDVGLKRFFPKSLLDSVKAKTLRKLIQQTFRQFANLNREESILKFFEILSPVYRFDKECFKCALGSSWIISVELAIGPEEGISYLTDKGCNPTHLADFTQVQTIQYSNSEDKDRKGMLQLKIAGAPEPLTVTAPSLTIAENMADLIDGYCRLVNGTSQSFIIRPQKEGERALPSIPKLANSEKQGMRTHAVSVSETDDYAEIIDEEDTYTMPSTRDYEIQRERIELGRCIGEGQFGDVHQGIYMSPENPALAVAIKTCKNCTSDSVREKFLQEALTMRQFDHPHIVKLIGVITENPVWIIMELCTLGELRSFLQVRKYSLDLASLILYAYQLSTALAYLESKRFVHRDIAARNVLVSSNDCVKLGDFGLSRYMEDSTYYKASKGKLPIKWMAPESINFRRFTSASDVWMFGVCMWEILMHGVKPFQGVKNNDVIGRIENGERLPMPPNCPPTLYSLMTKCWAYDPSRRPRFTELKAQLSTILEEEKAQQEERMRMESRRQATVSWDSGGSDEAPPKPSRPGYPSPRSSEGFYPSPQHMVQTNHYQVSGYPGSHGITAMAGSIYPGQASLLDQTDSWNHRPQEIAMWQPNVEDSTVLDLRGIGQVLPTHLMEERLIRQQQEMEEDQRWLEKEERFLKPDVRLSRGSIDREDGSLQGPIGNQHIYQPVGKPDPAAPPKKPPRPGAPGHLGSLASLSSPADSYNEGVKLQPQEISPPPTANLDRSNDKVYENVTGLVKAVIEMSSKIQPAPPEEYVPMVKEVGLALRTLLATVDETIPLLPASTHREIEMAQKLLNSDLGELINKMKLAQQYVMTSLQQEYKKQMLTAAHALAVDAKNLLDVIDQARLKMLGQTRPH
Sequence of Follistatin (Homo sapiens) (P19883 whole entry, looked up): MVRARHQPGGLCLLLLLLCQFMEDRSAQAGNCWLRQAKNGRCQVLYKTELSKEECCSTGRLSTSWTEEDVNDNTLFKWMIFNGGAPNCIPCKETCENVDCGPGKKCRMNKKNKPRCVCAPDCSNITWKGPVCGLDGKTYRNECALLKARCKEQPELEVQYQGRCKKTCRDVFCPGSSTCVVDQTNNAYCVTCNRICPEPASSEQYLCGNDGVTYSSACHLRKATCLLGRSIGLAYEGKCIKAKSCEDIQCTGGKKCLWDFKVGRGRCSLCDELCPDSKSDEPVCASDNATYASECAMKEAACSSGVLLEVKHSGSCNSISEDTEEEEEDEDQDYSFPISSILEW
Sequence of Fibroblast growth factor 2 (Homo sapiens) (P09038 whole entry, looked up): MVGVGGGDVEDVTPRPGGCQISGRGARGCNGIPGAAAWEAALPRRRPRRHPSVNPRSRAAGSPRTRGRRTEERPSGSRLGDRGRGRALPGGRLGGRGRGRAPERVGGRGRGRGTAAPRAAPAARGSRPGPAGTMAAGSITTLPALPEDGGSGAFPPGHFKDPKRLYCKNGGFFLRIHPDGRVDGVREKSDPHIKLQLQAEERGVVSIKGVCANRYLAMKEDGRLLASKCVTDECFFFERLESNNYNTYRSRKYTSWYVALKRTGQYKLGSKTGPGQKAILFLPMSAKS

For `O=C1NC(=O)C2C1C=CC(C(O)c1ccc([N+](=O)[O-])cc1)N2Nc1ccccn1` (stereo not given), the composite z-score is 0.753 in [1]; 0.175 in assay [2]; -0.329 in assay [3]; 0.0114 in assay [4]; -0.12 in assay [5]; -0.163 in [6]. The composite z-score with Lefty1 is -0.262; in [8], -0.0047. The z-score in assay [7] was -0.0893; in [9], -1.48 (inactive).
For the molecule `C=CCC(OC(C)=O)[C@@H]1[C@@H](N(Cc2cc3ccccc3o2)C(=O)c2cccc3ccccc23)c2cc(OCCCO)ccc2N1C(=O)c1ccc2ccccc2n1` (stereo not given in full), the composite z-score is -0.164 in [1]; -0.332 in [2]; 0.169 in assay [3]; -0.137 in assay [4]; 0.403 in assay [5]; 0.285 in assay [6]. Besides, the composite z-score in the assay with Lefty1 was 0.496; in [8], -0.0075. For the same molecule, the z-score in [7] was -0.0913; in assay [9], -0.305 (inactive).
On to `COc1ccc(C#Cc2ccc3c(c2)[C@]2(C(=O)N3)[C@H](C(=O)O)[C@H]3C(=O)O[C@H](c4ccccc4)[C@H](c4ccccc4)N3[C@@H]2c2ccccc2OCCO)cc1`, for which the composite z-score was 3.16 in assay [1]; 1.17 in [2]; 0.352 in [3]; 0.955 in assay [4]; 1.19 in assay [5]; 1.25 in assay [6]. Further, the composite z-score came to 1.04 in the assay on Lefty1 and 1.02 in [8]. Moreover, the z-score in [7] is -2.71; in assay [9], -5.71 (inactive).
Turning to `CC(C)NC(=O)[C@@]1(C)c2ccccc2C(=O)N(Cc2ccccc2)[C@H]1c1ccc(CO)cc1`, the composite z-score in assay [1] was 2.31; in assay [2], 0.244; in assay [3], -0.226; in [4], -0.722; in [5], -0.4; in assay [6] it was -0.719. For the same molecule, the results for the composite z-score (with Lefty1; in assay [8]) were -0.189 and 0.948, respectively. For the same molecule, the results for the z-score in [7] and in [9] were 0.648 and -1.09 (inactive), respectively.
On to `COC(=O)[C@@]1(Cc2ccc(OC)cc2)[C@H]2c3cc(C(=O)N4CCCC4)n(Cc4ccc(Cl)c(C(F)(F)F)c4)c3C[C@H]2CN1C(=O)c1ccccc1`, for which the composite z-score in [1] amounted to 1.27; in assay [2] it was 1.19; in assay [3], 0.421; in assay [4], 0.972; in [5], 1.34; in assay [6], 0.433. For the same molecule, the figures for the composite z-score (in the assay on Lefty1; in assay [8]) were 0.125 and 1.07, respectively. The z-score is 1.38 in [7] and 0.166 (inactive) in [9].
In the case of `COCCCN1C(=O)[C@@]2(c3ccc([N+](=O)[O-])cc3)CC(=O)N(CC34CC5CC(CC(C5)C3)C4)[C@@H]2c2ccc(CO)cc21`, the composite z-score was -0.0041 in assay [1]; -0.217 in [2]; -0.102 in assay [3]; -0.753 in assay [4]; 1 in assay [5]; 0.232 in assay [6]. Further, the composite z-score amounted to 0.739 in the assay with Lefty1 and 0.115 in assay [8]. The z-score in assay [7] is 0.961; in [9], -0.844 (inactive).
As for `C[N+](C)(C)CCCC[C@@H]1NC(=O)[C@@H]2C[C@H](C(=O)NCc3ccc(F)cc3)[C@H](c3ccc(O)cc3)N2C1=O`, the composite z-score in assay [1] was 0.928; in assay [2], -0.321; in assay [3], 0.951; in assay [4], -0.965; in [5] it was 1.34; in assay [6], 1.6. For the same molecule, the composite z-score in the assay with Lefty1 was 0.0338; in assay [8], -0.3. Also, the z-score in assay [7] is 0.526; in [9] it was -0.41 (inactive).
Turning to `CC(C)C[C@H]1NC(=O)C([C@@H](C)OCc2ccccc2)NC(=O)[C@@]23C(=O)N[C@@H](Cc4ccccc4)C2[C@H](C)[C@@]2(C)O[C@H]2C3/C=C/C/C=C\CNC1=O` (stereo not given in full), the composite z-score came out at 1.42 in [1]; 1 in [2]; 0.231 in [3]; 0.504 in [4]; 1.24 in assay [5]; 0.434 in assay [6]. The composite z-score in the assay with Lefty1 turned out to be 1.01; in assay [8] it was 0.999. Also, the z-score in [7] is 0.487; in [9], -0.53 (inactive).
In the case of `COCCCNC(=O)[C@@]1(CCS(=O)(=O)c2ccccc2)COC(c2ccc(OCCCO)cc2)=N1`, the composite z-score came out at 3.75 in assay [1]; 0.92 in assay [2]; 0.394 in [3]; 1.02 in [4]; 1.31 in assay [5]; 0.194 in assay [6]. Besides, the composite z-score was -0.0951 in the assay with Lefty1 and 1.59 in [8]. Besides, the z-score was 0.206 in [7] and -0.0482 (inactive) in assay [9].
For the molecule `NCCCCCCNC(=O)[C@@H]1C[C@@H]2C(=O)N3CCC[C@H]3C(=O)N2[C@@H]1c1cccc(OCCO)c1`, the composite z-score in [1] amounted to 2.14; in [2] it was 0.894; in assay [3], 0.0676; in [4], 0.882; in assay [5], 0.832; in assay [6], 1.16. Also, the composite z-score worked out at 1.24 in the assay on Lefty1 and 0.938 in assay [8]. Further, the z-score in [7] is -0.383; in assay [9], -0.268 (inactive).
For `COc1cc(C(O)C2C=CC3C(=O)N(c4ccccc4)C(=O)C3N2Nc2ccccc2F)cc(OC)c1OC` (stereo not given), the composite z-score was 1.66 in assay [1]; 1.28 in [2]; 0.337 in [3]; 1.03 in [4]; 0.233 in assay [5]; -0.171 in assay [6]. For the same molecule, the figures for the composite z-score (with Lefty1; in [8]) were 0.323 and 0.792, respectively. Further, the z-score in [7] was -0.374; in assay [9] it was -0.397 (inactive).
For the molecule `O=C1O[C@@H](c2ccccc2)[C@@H](c2ccccc2)N2[C@@H](c3ccc(OCCO)cc3)[C@]3(C(=O)Nc4ccc(C#CCCO)cc43)[C@@H](C(=O)O)[C@H]12`, the composite z-score stood at 2.76 in assay [1]; 1.14 in assay [2]; 0.453 in assay [3]; 0.95 in assay [4]; 1.11 in assay [5]; 0.871 in assay [6]. Also, the composite z-score stood at 0.45 in the assay with Lefty1 and 1.14 in [8]. Moreover, the z-score in assay [7] was 0.329; in assay [9], -1.71 (inactive).
As to `CC(C)N1C(=O)c2ccccc2[C@](C)(C(=O)NCC(F)(F)F)[C@@H]1c1ccc(CO)cc1`, the composite z-score in assay [1] was -0.851; in assay [2], -0.432; in assay [3], -0.749; in assay [4] it was -1.07; in assay [5], -1.02; in assay [6], -0.337. For the same molecule, the composite z-score in the assay on Lefty1 was -1.5; in [8], 0.594. The z-score in [7] is 0.607; in assay [9], -1.17 (inactive).
With `COCCOC(=O)N1C(=O)[C@@]2(c3cc(C#CCNC(N)=O)ccc31)[C@H](C(=O)Nc1nc3ccccc3s1)[C@H]1C(=O)O[C@H](c3ccccc3)[C@H](c3ccccc3)N1[C@@H]2c1ccccc1OCCO`, the composite z-score is -0.218 in assay [1]; 0.423 in [2]; 0.553 in assay [3]; 0.749 in [4]; 1.48 in assay [5]; 1.61 in assay [6]. In addition, the composite z-score in the assay with Lefty1 stood at 1.39; in [8], 0.489. The z-score is -1.79 in [7] and -2.69 (inactive) in assay [9].
Take `COC(=O)[C@@]1(Cc2ccccc2)[C@H]2c3cc(C(=O)N(C)C)n(Cc4ccc(C(F)(F)F)nc4)c3C[C@H]2CN1C(=O)c1ccccc1`: the composite z-score is 0.0389 in [1]; 1.29 in [2]; 0.74 in [3]; 1.01 in [4]; 0.714 in [5]; -0.428 in assay [6]. For the same molecule, the composite z-score in the assay with Lefty1 is -0.655; in assay [8], 0.736. The z-score in assay [7] was 0.353; in assay [9], 2.32 (inactive).
Regarding `N#Cc1ccc(C(O)C2C=CC3C(=O)NC(=O)C3N2Nc2ccc(Cl)cc2Cl)cc1` (stereo not given), the composite z-score is 0.299 in [1]; 0.534 in assay [2]; 0.352 in assay [3]; 0.732 in assay [4]; -0.0644 in assay [5]; -0.164 in assay [6]. Moreover, the figures for the composite z-score (in the assay with Lefty1; in assay [8]) were -0.781 and 1.08, respectively. Moreover, the figures for the z-score in [7] and in assay [9] were 1.28 and 0.293 (inactive), respectively.
